SW480 rereplic – DNA re-replication induction in SW480 cells. SW480 DNA re-replication, Hoechst DNA content imaging, 48 h. 340,000 tested, 1.8% active. Potency, µM (highest dose often 46.1 µM), without a hit: at the highest dose re-replication activation, actives largely listed as activators; note: % of control where 0% means no effect; nearly all actives have a fitted effect of over 55% in size
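Per well, 250 cells were exposed to pinned compound for 48 hr. Nuclear DNA was visualised with Hoechst (40 min, 37 C) and total object intensity recorded by fluorescence scanning.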
KB-3-1 cytotox – kills parental KB-3-1 adenocarcinoma cells; KB-3-1 viability, CellTiter-Glo ATP luminescence, 72 h; Potency, µM (series often up to 46.1 µM), usual class: cytotoxic; 400,000 tested, 1.4% active; AID 1347075; note: % is set by controls: 0 for no effect and ±100 for the full control effect; nearly all actives have a fitted effect of over 60% in size
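Cells are dispensed, compounds pinned in, plates held at 37 °C for 72 h, then CellTiter-Glo is added and luminescence read after 10 minutes. Cell line: parental KB-3-1 in phenol-red-free DMEM, 10% FBS.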
KB-V1 MDR tox – kills drug-selected multidrug resistant KB-V1 cells; KB-V1 MDR cells viability, CellTiter-Glo, 72 h; Potency, µM (highest dose often 46.1 µM), actives largely listed as cytotoxic; AID 1347076; 400,000 tested, 3.4% active; note: % is set by controls: 0 for no effect and ±100 for the full control effect; nearly all actives have a fitted effect of over 60% in size
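Cytotoxicity toward P-gp-expressing KB-V1 cells was determined as loss of CellTiter-Glo luminescence after 72 h at 37 degrees C. Compounds were tested in quantitative HTS format across a concentration range, with curves fitted to normalized data.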
HT1080NT lethal – kills 2HG-producing HT-1080-NT fibrosarcoma cells; HT-1080-NT fibrosarcoma viability, CellTiter-Glo ATP luminescence, 48 h; Potency, µM (top dose mostly 46.1 µM), for inactives: at the highest dose activity, negative = less viability, usual class: cytotoxic; 360,000 tested, 1.6% active;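 note: NT is the 2HG producing partner of a matched IDH1 knockdown line; 0% = DMSO-treated cells and -100% = media-only wells without cells; nearly all actives have a fitted effect of over 55% in size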
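Toxicity toward the 2HG-producing NT line was scored as %Activity, normalised to DMSO and no-cell wells, from CellTiter-Glo luminescence after 48 hours' treatment.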
MCF10A rereplic – DNA re-replication induction in MCF 10a cells | Potency, µM (series often up to 46.1 µM), inactives show at the highest dose activity, positive = re-replication, usual class: activators | MCF 10A DNA re-replication, Hoechst nuclear intensity, 48 h | 350,000 tested, 2.9% active; note: % of control where 0% means no effect; nearly all actives have a fitted effect of over 50% in size
HT1080 IDH1KD tx – kills HT-1080 cells with IDH1 knockdown | 360,000 tested, 2% active | Potency, µM (doses to about 46.1 µM), inactives show at the top dose activity, negative = toxicity, most hits filed as cytotoxic | AID 686971 | HT-1080 IDH1 knockdown viability, ATP luminescence, 48 h;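 note: 0% = DMSO wells and -100% = cell-free medium wells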
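HT-1080-IDH1KD cells (IDH1 knocked down), 750/well in RPMI with 5% FBS, treated with compound 48 h at 37 degrees C. Viability by CellTiter-Glo luminescence, normalised to DMSO and no-cell wells; concentration-response curves classed.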
An asterisk follows results filed as active; i = inactive; u = inconclusive; x = no result given; ! = not active in a repeat; [ ] = dose if it differs, or a comment. An excerpt weighted towards active compounds, which were near 7.9% of everything screened. Calls come from the whole dose curve; as a rule, active = well fitted curve in the direction sought with a large enough effect; inconclusive = small, poorly fitted or top-dose-only effect, or another doubt; inactive = no such curve, though single readings can be large; an effect the other way counts as inactive or inconclusive. Potency is the fitted concentration of half-maximal effect.

SMILES	SW480 rereplic	KB-3-1 cytotox	KB-V1 MDR tox	HT1080NT lethal	MCF10A rereplic	HT1080 IDH1KD tx
O=C(/C=C/c1ccc(Br)o1)NC(c1ccccc1)c1ccccc1	14%	i	23µM*	-20%	1%	-24%
O=[N+]([O-])c1cccc(COc2cccc(CN3CCOCC3)c2)c1	-67%	i	i	-7%	u	-7%
CC(C)C[C@H](NC(=O)c1[nH]cnc1C(=O)Nc1ccc(CNC(=O)OC(C)(C)C)cc1)C(=O)OC(C)(C)C	4%	i	u	u	u	18µM*
Cc1cn2c(=O)c(S(=O)(=O)Nc3ccc(F)cc3F)c(C)nc2s1	x	i	i	x	x	x
Cc1ccc(S(=O)(=O)N2CCC(C)CC2)cc1	-2%	i	i	0%	-4%	-2%
COc1ccc(-c2cc(C(=O)Nc3cc(C)n(Cc4ccc(Cl)cc4)n3)no2)cc1OC	-1%	i	i	u	u	u
COc1ccccc1N1CCN(C(=O)CSc2nc(C)cc(=O)[nH]2)CC1	3%	i	u	10%	-1%	12%
CN(CC(=O)NC1CCN(Cc2ccccc2)CC1)S(=O)(=O)c1ccc(Cl)cc1	3%	i	i	4%	0%	1%
O=C(NC(=O)N1CCN(c2cccc(Cl)c2)CC1)c1ccc(Cl)cc1	0%	i	u	u	5.2µM*	0%
Cc1ccc(S(=O)(=O)n2cc(-c3ccccc3)c3ccccc32)cc1	3.7µM*	2.3µM*	1.3µM*	u	36%	u
O=C1C=C(c2c(O)ccc3ccccc23)c2ccccc2C1=O	18µM*	u	i	7.3µM*	17%	u
Cc1ccc(NC(=S)NN(C)c2cc(C)nc(C)n2)cc1	-2%	i	18µM*	9%	2%	8%
O=c1c2cnn(-c3ccccc3)c2nc(-c2cccs2)n1-c1cccc(Cl)c1	6%	u	10µM*	3%	u	0%
Cc1cc(Cl)cc(Cl)c1CNc1c([N+](=O)[O-])c(=O)oc2ccccc12	-65%	i	i	-17%	u	-17%
Cc1cccc(N(CC(=O)NC2CCCCC2)C(=O)c2ccc(C)s2)c1	7.3µM*	i	i	2%	u	u
CN1C(=O)Cc2cc(S(=O)(=O)CCC(=O)Nc3ccc(OC(F)(F)F)cc3)ccc21	x	i	i	x	x	x
C#CCNC(=O)C1=C[C@H](c2ccccc2)C[C@H](OCCCCO)O1	-5%	i	i	2%	-2%	14%
CSc1ccc(CN(C)C(=O)CNC(=O)c2ccc3c(c2)OCO3)cc1	-4%	i	21µM*	2%	14%	14%
COc1ccccc1Cc1c(C(C)(C)C)nc2cc(C)c(Br)c(C)n12	x	i	i	16%	x	12%
Cc1ccc(Cn2nnc3c(=O)n(CC(=O)NCc4ccccc4)cnc32)cc1	9.2µM*	u	i	u	9.2µM*	u
CCCCn1c(SCC(=O)Nc2nnc(C(C)C)s2)nc2c1c(=O)n(C)c(=O)n2C	-8%	u	2.3µM*	9%	u	9%
CN1c2ccc(Cl)cc2-c2nc(SCC(=O)NCc3ccc(F)cc3)ncc2S1(=O)=O	x	i	i	x	x	x
c1ccc(CSc2nnc(-c3ccco3)o2)cc1	12%	i	i	20%	23%	15%
O=C(CN1CCN(C(=O)C2CCCO2)CC1)Nc1ccc(F)cc1 (stereo not given)	-15%	i	i	6%	-9%	1%
OCCNc1nc(N2CCN(Cc3ccccc3)CC2)nc2ccccc12	-2%	i	21µM*	2%	15%	4%
SMILES	SW480 rereplic	KB-3-1 cytotox	KB-V1 MDR tox	HT1080NT lethal	MCF10A rereplic	HT1080 IDH1KD tx
COc1cccc2c1C1(O)C2CCCCCCCCCC12OCCCO2 (stereo not given)	16%	u	i	-20%	u	-28%
COc1cccc(-c2nnc3sc(-c4cccs4)nn23)c1	-3%	i	i	5%	13%	4%
c1ccc(-c2n[nH]c(-c3ccccn3)n2)cc1	u	i	u	8.2µM*	-3%	5.8µM*
CC1=CN2C(=N)/C(=C\c3cn(CCCOc4ccccc4)c4ccccc34)C(=O)N=C2S1	x	i	u	u	3.7µM*	u
O=C1NC(Cc2ccc(O)cc2)c2nc3cc(F)ccc3c(=O)n2-c2ncccc21 (stereo not given)	x	i	i	-15%	x	0%
CC(=O)c1c(C)[nH]c(C(=O)COC(=O)COc2ccccc2)c1C	-3%	i	i	10%	-4%	8%
CCOc1cc(C(=S)N2CCCCC2)ccc1OS(=O)(=O)c1ccc(Cl)cc1	20%	u	2.9µM*	-25%	u	-6%
COc1ccc(C2c3ccc(O)cc3Oc3ncn4nc(-c5ccco5)nc4c32)cc1OC (stereo not given)	u	i	i	u	u	18µM*
CCSc1ccc(-c2nn(-c3ccccc3)cc2/C=C(/C#N)C(=O)NCCCOC)cc1	u	i	i	-1%	15µM*	0%
COc1ccc(CC(=O)NCc2n[nH]c(=S)n2-c2ccc(F)cc2)cc1	u	i	i	-1%	2%	-3%
O=C(Nc1c(Cl)cc2c(c1Cl)Cc1cc([N+](=O)[O-])ccc1-2)C(Cl)Cl	u	u	u	-7%	18µM*	0%
O=C(CC1SC(=Nc2cccc3ccccc23)N(Cc2ccccn2)C1=O)Nc1ccccc1Br (stereo not given)	15%	u	16µM*	-14%	u	-24%
COCCNC(=S)N/N=C/c1c2ccccc2cc2ccccc12	18µM*	i	i	-17%	15µM*	-16%
Cc1ccc(S(=O)(=O)N2CCN(C(=O)c3cc(C4CC4)nc4c3cnn4C(C)C)CC2)cc1	6%	u	i	-4%	10%	0%
Cc1cc(C(=O)CSc2nncs2)c(C)n1-c1ccc2c(c1)OCO2	-3%	i	16µM*	u	-14%	-7%
Cc1cc(C(=O)OCC(=O)NCc2ccco2)c(C)n1-c1ccc(F)cc1	3.7µM*	u	1.3µM*	u	2.1µM*	u
NC1=NC(=O)/C(=C\c2ccc(-c3ccc(Cl)cc3)o2)S1	u	i	u	-26%	7.3µM*	-27%
COc1cccc(NC(=O)CSC2=Nc3ccccc3C3=NC(CC(=O)NCc4ccc5c(c4)OCO5)C(=O)N23)c1 (stereo not given)	x	i	i	x	x	x
CN(Cc1ccccc1)C1=CC(=[N+]2CCCC2)CC(C)(C)C1	1%	i	i	u	0%	u

Source: PubChem BioAssay (National Center for Advancing Translational Sciences (NCATS))
